# Assay results taken from ChEMBL document CHEMBL1201862, “PubChem BioAssay data set” (2004).
# In all, about 56,000 sequences went through this assay and about 2,900 (5.2%) were called active. No stated cut-off is given here; in the data, active = GI50 up to about 1.1 µM and inactive = higher. Only a sample is shown. Results with a measured potency or affinity are listed apart.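 Cells were grown in 96-well plates and exposed to each compound for 48 hours at five concentrations; endpoints were interpolated linearly between bracketing concentrations, or set to the highest concentration if not reached. GI50 marks 50% less growth.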
# Test system: SK-OV-3
# Test: NCI tumour cell line growth inhibition, 48 h
row,Substance,GI50 [µM]
1,"[Bis(aminomethyl)tetramethylenesilane]tetrachloropaltinum(IV), CHEMBL2146189",6.97
2,"cis-Bis[[(trimethylsilyl)methyl]amino]tetrachloroplatinum(IV), CHEMBL2146191",17.6
3,"[Bis(aminomethyl)ethylmethylsilane]tetrachloroplatinum(IV), CHEMBL2146192",13.1
4,"CISPLATIN, CHEMBL11359",5.35
5,"[Bis(aminomethyl)dimethylsilane]dichloroplatinum (II), CHEMBL2146201",> 100
6,"mu-(1,7-nanodiamine-N,N')bis-(cis-aminedichloroplatimum (II)), CHEMBL2146215",64.9
7,"[Bis(aminomethyl)pentamethylenesilane]tetrachloropaltinum(IV), CHEMBL2146204",4.5
8,"[Bis(aminomethyl)dimethylsilane]tetrachloroplatinum(IV), CHEMBL2146190",12.8
9,"[Bis(aminomethyl)pentamethylenesilane]dichloropaltinum(II), CHEMBL2146202",5.12
10,"[Bis(aminomethyl)diethylsilane]tetrachloroplatinum(IV), CHEMBL2146203",1.69
11,"[Bis(aminomethyl)tetramethylenesilane]dichloropaltinum(II), CHEMBL2146205",26.2
